Measured values from ChEMBL document CHEMBL1857833, “Screening and optimization of specific chemical series against human African Trypanosomiasis (HAT)”.
“And” between values parts separate entries of the source, which are not always exact repeats. Equal entries are not always repeated. In all, about 4,400 compounds went through this assay and about 390 (8.9%) showed an effect of 50% or more. The list comes from a sample in which strong results are over-represented; it also holds similar structures and randomly drawn compounds.

system: Trypanosoma brucei; assay: DNDI: Inhibition of Human African Trypanosomiasis, SBRI 427, in vitro at 2 ug.mL-1; type: functional

Compound	% inhibition
COc1ccc(-c2nc(CN3CCN(C)CC3)co2)cc1	4%
Cc1cc(C)cc(CN/C(=N\O)c2cccnc2Oc2c(F)cccc2F)c1	100%
CC(C)c1ccc(N/C(=N\O)c2cccnc2OCc2ccccc2F)cc1	-12%
CC(C)c1ccc(Oc2ncccc2/C(=N/O)N2CCC=N2)cc1	-4%
Cc1ccc(Oc2cc(/C(=N/O)NCc3ccccc3C)ccn2)c(C)c1	42%
CCCCN(C)Cc1coc(-c2cccs2)n1	15%
Cc1ccccc1CN/C(=N\O)c1cccnc1OCC(C)C	11%
COc1ccc(Oc2ncccc2/C(=N/O)N2CCN(C3CCCC3)CC2)cc1	-12%
C=CCN1CCN(/C(=N\O)c2ccc(C)nc2Oc2ccc(C)cc2)CC1	30%
COc1cccc(-c2nc(CNCc3ccccc3C(F)(F)F)co2)c1	20%
Cc1cc(Oc2ccc(/C(=N/O)NCc3ccncc3)cn2)cc(C(C)C)c1	3%
Cc1ccc(Oc2cc(/C(=N/O)NCc3cccnc3)ccn2)c(C)c1	-3%
CC1CC(N/C(=N\O)c2cccnc2Oc2cc(Cl)ccc2Cl)CC(C)(C)C1 (stereo not drawn)	99%
Cc1ccc(/C(=N/O)NC2CCCC2)c(Oc2cccc(C(C)C)c2)n1	3%
c1ccc(C(c2ccccc2)N2CCN(Cc3coc(-c4ccco4)n3)CC2)cc1	0%
Brc1ccc(-c2nc(CNCc3ccccn3)co2)cc1	-9%
FC(F)(F)c1ccc(-c2nc(Cn3ccnc3-c3ccccc3)co2)cc1	-8%
CCC(NCc1coc(-c2ccc(Cl)cc2Cl)n1)c1ccccc1 (stereo not drawn)	5% and 14%
CCOc1ccccc1-c1nc(CN(C)C2CCN(C)CC2)co1	-1%
CCC(NCc1coc(-c2ccccc2Br)n1)c1ccccc1 (stereo not drawn)	-20% and -22%
COc1ccc(Oc2nc(C)ccc2/C(=N/O)NC2CC2)cc1	4%
CCOc1ccc(-c2nc(CNC3C[C@H]4CC[C@@H]3C4)co2)cc1 (stereo partly drawn)	11%

Compound	% inhibition
CCCCN(CC)Cc1coc(-c2ccccc2Cl)n1	19%
CC1CC(N/C(=N\O)c2cccnc2Oc2ccc(F)c(Cl)c2)CC(C)(C)C1 (stereo not drawn)	100%
Cc1ccc(Oc2cc(/C(N)=N/O)ccn2)c2c1CCC2	16%
CC(C)COc1ncccc1/C(=N/O)Nc1ccc(C(C)C)cc1	2%
COc1cc(-c2nc(CNCC(c3ccccc3)c3ccccc3)co2)cc(OC)c1OC	22%
c1coc(-c2nc(CN3CCN(Cc4ccc5c(c4)OCO5)CC3)co2)c1	-2%
CC(C)c1cccc(Oc2ccc(/C(=N/O)N(C)Cc3cccnc3)cn2)c1	99%
Brc1ccc(-c2nc(CNCCc3ccccn3)co2)cc1	-9%
Cc1ccc2cccc(Oc3cc(/C(=N/O)N4C(C)CCCC4C)ccn3)c2n1 (stereo not drawn)	19%
CCC(C)(C)N/C(=N\O)c1ccc(C)nc1Oc1ccc(F)c(Cl)c1	-27%
C#CCNCc1coc(-c2cccc(C)c2)n1	24%
Brc1ccc(-c2nc(CNCc3cccnc3)co2)cc1	-36%
Cc1ccc(/C(=N/O)N2CCC(N(C)C)C2)c(OCc2cccc(F)c2)n1 (stereo not drawn)	-7%
Fc1cccc(-c2nc(CNCc3cccnc3)co2)c1	17%
N/C(=N\O)c1ccc(Oc2cc(Cl)ccc2Cl)nc1	10%
CCCCN(CCC#N)Cc1coc(-c2ccccc2C)n1	-4%
COc1ccc(Oc2cc(/C(=N/O)NCC(C)C)ccn2)cc1	93%
Cc1cccc(-c2nc(Cn3cc(C=O)nc3C)co2)c1	1%
Cc1ccc(Oc2nc(C)ccc2/C(=N/O)NC2CCCC2)c(C)c1	25%
Cc1ccc(Oc2ncccc2/C(=N/O)N2CCCC2)c2c1CCC2	-1%
O/N=C(\NC1CCCCC1)c1ccc(Oc2ccc3ccccc3c2)nc1	77%
O/N=C(\NCC1CCCO1)c1ccc(Oc2ccc(Cl)cc2)nc1 (stereo not drawn)	47%

Compound	% inhibition
COC(=O)C1CCN(/C(=N\O)c2cccnc2Oc2ccccc2OC(C)C)CC1	-2%
COc1cc(-c2nc(CN3CCN(Cc4ccc5c(c4)OCO5)CC3)co2)cc(OC)c1OC	-1%
CCOc1ccc(-c2nc(CN3CC(C)OC(C)C3)co2)cc1 (stereo not drawn)	-8%
Cc1cccc(Oc2ccc(/C(=N/O)N(C)C3CCCCC3)cn2)c1	4%
Cc1cn(Cc2coc(-c3ccccc3Br)n2)c(C)n1	25%
O/N=C(\NCC1CCCCC1)c1cccnc1Oc1c(F)cccc1F	99%
CC(C)COc1ncccc1/C(=N/O)NC1CCCC1	97%
Cc1cccc(Oc2ccc(/C(=N/O)n3ccnc3)cn2)c1	15%
CCC(NCc1coc(-c2ccc(OC(F)(F)F)cc2)n1)c1ccccc1 (stereo not drawn)	-21%
CC1CC(C)CN(Cc2coc(-c3ccc(Br)cc3)n2)C1 (stereo not drawn)	-5%
CC(C)c1cccc(Oc2cc(/C(=N/O)NC3CCc4ccccc43)ccn2)c1 (stereo not drawn)	4%
COc1ccc(CN/C(=N\O)c2cccnc2Oc2ccccc2)cc1	14%
CC(C)c1nccn1Cc1coc(-c2ccc(Cl)cc2Cl)n1	-20%
Brc1ccccc1-c1nc(CNC2CCN(Cc3ccccc3)C2)co1 (stereo not drawn)	-6%
CC(C)N/C(=N\O)c1cccnc1Oc1ccc(-n2cncn2)cc1	42%
Cc1ccc(-c2nc(CNc3cc[nH]n3)co2)cc1	10%
CCOc1ccccc1-c1nc(CNCc2ccc(C)o2)co1	18%
CCOc1ccccc1CN/C(=N\O)c1cccnc1Oc1ccc2oc3ccccc3c2c1	14%
O/N=C(\Nc1ccccc1)c1cccnc1OCc1ccccc1	77%
O/N=C(\NC1CCC1)c1cccnc1Oc1ccc2c(c1)CCCC2	100%
O/N=C(/c1ccnc(Oc2cc(Cl)ccc2Cl)c1)N1CCC=N1	32%
Cc1ccc(/C(=N/O)n2nc(C)cc2C)c(Oc2ccc3ccccc3c2)n1	6%

Compound	% inhibition
CC1(C)[C@H]2CC[C@@H](CNCc3coc(-c4cccc(F)c4)n3)[C@@H]1C2	42%
COC(=O)C1CCN(/C(=N\O)c2ccc(C)nc2Oc2ccc3ccccc3c2)CC1	19%
Clc1ccc(-c2nc(CNC3CCN(Cc4ccccc4)C3)co2)c(Cl)c1 (stereo not drawn)	18%
CC(C)c1nccn1Cc1coc(-c2ccc(C(F)(F)F)cc2)n1	-2%
COc1ccc(CN/C(=N\O)c2ccc(Oc3cc(C)cc(C(C)C)c3)nc2)cc1	28%
Fc1ccc(-c2nc(CN(Cc3ccccn3)Cc3ccccn3)co2)cc1	48%
Cc1ccc(Oc2nc(C)ccc2/C(=N/O)NC2CC2)cc1	30%
CC1CCCCN1CCCNCc1coc(-c2ccc(F)cc2)n1 (stereo not drawn)	72%
CC1=NCCN1/C(=N\O)c1cccnc1Oc1cccc(C(F)(F)F)c1	2%
CN(/C(=N\O)c1ccc(Oc2c(F)c(F)cc(F)c2F)nc1)C1CCCCC1	21%
CCOc1ccccc1-c1nc(CNc2ccccc2)co1	6%
Cc1ccc(Oc2cc(/C(=N/O)NCC3CC3)ccn2)c2c1CCC2	40%
COc1ccc(-c2nc(CN3CCCCC3)co2)cc1	4%
CN1CCCC1CCNCc1coc(-c2ccc(Br)cc2)n1 (stereo not drawn)	97%
CN(Cc1coc(-c2ccc(Cl)cc2Cl)n1)CC1OCCO1	30%
Cc1cc(C)n(/C(=N\O)c2ccc(Oc3ccc(Cl)cc3)nc2)n1	-5%
CCOc1ccc(Oc2ccc(/C(N)=N/O)cn2)cc1	10%
Cc1ccc(Oc2nc(C)ccc2/C(N)=N/O)c(C)c1	11%
Cc1cn(Cc2coc(-c3cccc4ccccc34)n2)cn1	1%
CSCCN/C(=N\O)c1cccnc1Oc1c(F)cccc1F	78%
CCOc1ccccc1Oc1ncccc1/C(=N/O)NCCOC	13%
CCC(CC)N/C(=N\O)c1ccc(Oc2cc(C)cc(C)c2)nc1	94%

Compound	% inhibition
CCOc1ccccc1CN/C(=N\O)c1ccc(Oc2ccc(Cl)cc2)nc1	1%
CN(Cc1cccnc1)Cc1coc(-c2ccc(Cl)cc2Cl)n1	36%
CC(NCc1coc(-c2ccccc2Br)n1)c1cccc2ccccc12 (stereo not drawn)	9% and -3%
C/C(=C\C#N)N/C(=N\O)c1ccnc(Oc2cc(C)ccc2C(C)C)c1	21%
CC(C)c1ccc(N/C(=N\O)c2ccnc(Oc3ccc(F)c(Cl)c3)c2)cc1	0%
CC1CC(C)CN(/C(=N\O)c2ccc(Oc3cc(Cl)ccc3Cl)nc2)C1 (stereo not drawn)	10%
Cc1cc(C)cc(CN/C(=N\O)c2cccnc2Oc2ccc(C)c3c2CCC3)c1	69%
CSc1ccc(Oc2nc(C)ccc2/C(=N/O)NC2CCCC2)cc1C	88%
COc1cc(C)ccc1Oc1nc(C)ccc1/C(=N/O)NCc1cc(F)cc(F)c1	98%
CN1CCCC1CCNCc1coc(-c2cccs2)n1 (stereo not drawn)	-4%
CC(C)COc1ncccc1/C(=N/O)N1C(C)CCC1C (stereo not drawn)	-2%
CC(C)(C)CNCc1coc(-c2ccccc2Br)n1	7%
CC1CC(C)CN(Cc2coc(-c3cccs3)n2)C1 (stereo not drawn)	2%
O/N=C(\NC1CC1)c1cccnc1Oc1ccccc1F	78%
CCOc1cccc(-c2nc(Cn3cc(C)nc3CC)co2)c1	7%
FC(F)(F)c1ccc(-c2nc(Cn3ccnc3)co2)cc1	-3%
C=CCN(CC=C)Cc1coc(-c2cccs2)n1	-3%
COc1ccc(Oc2ncccc2/C(=N/O)N2CCC3CCCCC3C2)cc1 (stereo not drawn)	-2%
O/N=C(/c1ccnc(Oc2cccc3c2CCCC3)c1)N1CCN(c2ccccc2)CC1	22%
CCOc1cccc(-c2nc(CN3CCN(c4cc(C)nc5ccccc45)CC3)co2)c1	11%
